# PubChem BioAssay (NCATS)
# Inconclusive results are not listed. Values without a mark were called inactive. Calls of active or inactive are those of the source. Calls come from the whole dose curve; as a rule, active = well fitted cell-killing curve with a large enough effect; inconclusive = small, poorly fitted or top-dose-only effect, or effect the other way; inactive = no such curve, though single readings can be large or run the other way.
# Legend:
# [1] = Quantitative High-Throughput drug screen in 47 multiple myeloma cell lines against the NCATS MIPE library collection: OCIMY5_PLB cell viability assay (AID 1918988); note: nearly all actives have a fitted effect of over 65% in size; note: potency is the fitted concentration of half-maximal effect
# Summary of the method: (§1)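 MIPE 4.0 approved/investigational drugs; 500 cells/well; 48 h 37 °C humidified 5% CO2; CTG luminescence readout; DMSO = 100%, media = 0% viability.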
# [2] = Quantitative High-Throughput drug screen in 47 multiple myeloma cell lines against the NCATS MIPE library collection: SKMM1_PLB cell viability assay (AID 1919863); details: SKMM1 myeloma viability, CellTiter-Glo ATP, 48 h; viability: stronger effect = lower value; note: nearly all actives have a fitted effect of over 35% in size
# Summary of the method: as §1
# [3] = Quantitative High-Throughput drug screen in 47 multiple myeloma cell lines against the NCATS MIPE library collection: U266_ATCC cell viability assay (AID 1919864); note: nearly all actives have a fitted effect of over 35% in size; note: potency is the fitted concentration of half-maximal effect;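 for viability (% of DMSO control): 0% = media-only wells without cells and 100% = DMSO-only wells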
# Summary of the method: as §1
# [4] = Quantitative High-Throughput drug screen in 47 multiple myeloma cell lines against the NCATS MIPE library collection: XG6_PLB cell viability assay (AID 1919865); note: nearly all actives have a fitted effect of over 40% in size; note: potency is the fitted concentration of half-maximal effect
# Summary of the method: as §1
# [5] = Quantitative High-Throughput drug screen in 47 multiple myeloma cell lines against the NCATS MIPE library collection: VP6_DJ cell viability assay (AID 1919867); note: potency is the fitted concentration of half-maximal effect; nearly all actives have a fitted effect of over 40% in size
# Summary of the method: as §1
# [6] = Quantitative High-Throughput drug screen in 47 multiple myeloma cell lines against the NCATS MIPE library collection: OPM1_PLB cell viability assay (AID 1918989); note: nearly all actives have a fitted effect of over 40% in size; note: potency is the fitted concentration of half-maximal effect
# Summary of the method: as §1
# [7] = Quantitative High-Throughput drug screen in 47 multiple myeloma cell lines against the NCATS MIPE library collection: XG1_PLB cell viability assay (AID 1919866); note: nearly all actives have a fitted effect of over 35% in size; note: potency is the fitted concentration of half-maximal effect
# Summary of the method: as §1
# [8] = Quantitative High-Throughput drug screen in 47 multiple myeloma cell lines against the NCATS MIPE library collection: PCM6_Riken cell viability assay (AID 1919870); note: nearly all actives have a fitted effect of over 30% in size; note: potency is the fitted concentration of half-maximal effect
# Summary of the method: as §1
# [9] = Quantitative High-Throughput drug screen in 47 multiple myeloma cell lines against the NCATS MIPE library collection: PE2_PLB cell viability assay (AID 1919869); note: nearly all actives have a fitted effect of over 35% in size; note: potency is the fitted concentration of half-maximal effect
# Summary of the method: as §1
# [10] = Quantitative High-Throughput drug screen in 47 multiple myeloma cell lines against the NCATS MIPE library collection: UTMC2_PLB cell viability assay (AID 1919868); details: CellTiter-Glo ATP luminescence, 48 h; viability (% of DMSO control): at 45.8 µM (top of the series); note: potency is the fitted concentration of half-maximal effect; nearly all actives have a fitted effect of over 55% in size
# Summary of the method: as §1
structure (smiles),measurement,setting,value
COc1ccccc1-c1cccc(-c2c(O)c3cc(C#N)c(Cl)cc3[nH]c2=O)c1,Potency,[1],inactive
same,viability,[2],104%
same,Potency,[3],inactive
same,Potency,[4],34 µM (active)
same,Potency,[5],21.5 µM (active)
NC(=O)c1ccc(-c2nc(-c3ccc4c(c3)OCCO4)c(-c3ccccn3)[nH]2)cc1,Potency,[1],18.7 µM (active)
same,viability,[2],112%
same,Potency,[4],8.33 µM (active)
same,Potency,[5],23.5 µM (active)
CNC(=O)c1ccc(C)c(-n2c(C)cc(OCc3ccc(F)cc3F)c(Br)c2=O)c1,Potency,[6],13.2 µM (active)
same,viability,[2],116%
same,Potency,[3],inactive
same,Potency,[4],16.6 µM (active)
same,Potency,[7],6.62 µM (active)
same,Potency,[5],16.6 µM (active)
same,Potency,[8],14.8 µM (active)
CCCn1c(=O)c2[nH]c(C34CC5CC3C[C@@H](C5)C4)nc2n(CCC)c1=O,Potency,[6],inactive
same,Potency,[3],inactive
same,Potency,[9],inactive
COc1cc(F)c(F)c(Nc2ccc(I)cc2F)c1NS(=O)(=O)C1(C[C@H](O)CO)CC1,Potency,[6],11.8 µM (active)
same,Potency,[3],16.6 µM (active)
same,Potency,[8],14.8 µM (active)
O=c1ncn2nc(Sc3ccc(F)cc3F)ccc2c1-c1c(Cl)cccc1Cl,Potency,[6],16.6 µM (active)
same,Potency,[3],20.9 µM (active)
same,Potency,[4],13.2 µM (active)
same,Potency,[9],3.72 µM (active)
COc1ccc(-c2c(-c3ccc(O)cc3O)n[nH]c2C)cc1,Potency,[6],30.3 µM (active)
same,viability,[2],137%
same,Potency,[3],inactive
same,Potency,[5],34 µM (active)
CCCCNc1cc(C(=O)O)cc(S(N)(=O)=O)c1Oc1ccccc1,Potency,[6],inactive
same,viability,[2],158%
same,Potency,[7],inactive
same,Potency,[9],inactive
same,Potency,[8],inactive
CCn1c(-c2nonc2N)nc2c(C#CC(C)(C)O)ncc(OC[C@H]3CCCNC3)c21,Potency,[6],0.148 µM (active)
same,Potency,[3],23.5 µM (active)
same,Potency,[4],18.7 µM (active)
same,Potency,[5],14.8 µM (active)
same,Potency,[10],0.059 µM (active)
same,Potency,[9],9.35 µM (active)
same,Potency,[8],14.8 µM (active)
N=c1nc(N2CCCCC2)cc(N)n1O,Potency,[6],16.6 µM (active)
same,Potency,[3],inactive
same,Potency,[4],23.5 µM (active)
same,Potency,[7],26.4 µM (active)
same,Potency,[8],23.5 µM (active)
Nc1cccc(S(=O)(=O)N2CCCN(S(=O)(=O)c3ccc4c(c3)OCCO4)CC2)c1,Potency,[6],inactive
same,viability,[2],103%
same,Potency,[7],7.43 µM (active)
COc1ccc(CCN2CCN(CCCc3ccccc3)CC2)cc1OC,Potency,[6],inactive
same,viability,[2],104%
same,Potency,[4],4.69 µM (active)
same,Potency,[7],inactive
same,Potency,[9],inactive
same,Potency,[8],inactive
Fc1ccc(Cl)cc1-c1nc(Nc2ccncc2)c2nccnc2n1,Potency,[6],14.8 µM (active)
same,viability,[2],120%
same,Potency,[3],inactive
same,Potency,[4],3.32 µM (active)
same,Potency,[7],inactive
same,Potency,[9],7.43 µM (active)
same,Potency,[8],5.9 µM (active)
Cc1[nH]c(=O)c(C#N)cc1-c1ccc2nccn2c1,Potency,[6],inactive
same,Potency,[3],inactive
same,Potency,[4],inactive
same,Potency,[7],inactive
same,Potency,[9],inactive
same,Potency,[8],2.64 µM (active)
CCc1ccc(CCOc2ccc(CC3SC(=O)NC3=O)cc2)nc1 (stereo unspecified),Potency,[6],inactive
same,Potency,[3],inactive
same,Potency,[9],inactive
same,Potency,[8],18.7 µM (active)
CC(c1cc2ccccc2s1)N(O)C(N)=O (stereo unspecified),Potency,[6],inactive
same,viability,[2],118%
same,Potency,[3],inactive
same,Potency,[4],inactive
same,Potency,[7],inactive
same,Potency,[9],inactive
O=C1CCc2cc(OCCCCc3nnnn3C3CCCCC3)ccc2N1,Potency,[6],inactive
same,Potency,[3],inactive
NNCCc1ccccc1,Potency,[6],inactive
same,Potency,[3],8.33 µM (active)
same,Potency,[4],inactive
same,Potency,[9],inactive
CCCc1nc2c(C)cc(-c3nc4ccccc4n3C)cc2n1Cc1ccc(-c2ccccc2C(=O)O)cc1,Potency,[6],inactive
same,viability,[2],142%
same,Potency,[4],23.5 µM (active)
same,Potency,[7],20.9 µM (active)
same,Potency,[5],16.6 µM (active)
same,Potency,[9],11.8 µM (active)
